# In PubChem BioAssay (NCATS):
# Records with an inconclusive call do not appear. Active and inactive are the calls of the source. Calls come from the whole dose curve; as a rule, active = well fitted inhibition curve with a large enough effect; inconclusive = small, poorly fitted or top-dose-only effect; inactive = flat fitted curve, though single readings scatter.
# Biological target: Glutathione peroxidase 1 (Homo sapiens) (UniProt P07203)
# Assay: Primary qHTS Assay for Inhibitors of Recombinant Selenoprotein Glutathione Peroxidase 1 (GPX1) (AID 1845191); note: nearly all actives have a fitted effect of over 65% in size
# Conditions: recombinant GPX1, GR-coupled NADPH fluorescence, 15 min; series mostly up to 48.8 µM; activity, negative = inhibition: at the top concentration
# Procedure, shortened: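 GPX1 10 nM, GR 100 nM, GSH 1 mM, NADPH 0.5 mM, CHP 0.5 mM (final). 30-min cpd preincubation, RT. Ex340/Em450 read t=0, t=15 min.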
# % is set by controls: 0 for no effect and ±100 for the full control effect.
# Sequence of Glutathione peroxidase 1 (Homo sapiens) (P07203 whole entry, looked up): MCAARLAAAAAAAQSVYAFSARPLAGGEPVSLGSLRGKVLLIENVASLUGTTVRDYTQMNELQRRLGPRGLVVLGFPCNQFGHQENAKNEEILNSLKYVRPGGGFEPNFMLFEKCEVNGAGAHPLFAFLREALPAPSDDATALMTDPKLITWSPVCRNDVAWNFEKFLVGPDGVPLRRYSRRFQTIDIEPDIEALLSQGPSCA
SMILES,"activity, negative = inhibition",outcome
O=C(O[C@H]1[C@@H]2C=CO[C@@H](O[C@@H]3O[C@H](CO)[C@@H](O)[C@H](O)[C@H]3O)[C@@H]2[C@@]2(CO)O[C@@H]12)c1ccc(O)cc1,2.26% [at 27.7 µM] (inactive),
COc1ccc(C2=CC(=O)OC2Cc2ccc(O)cc2)c(O)c1 (centres undefined),,inactive [at 27.7 µM]
CCn1nnnc1NCc1ccc(C(C)C)cc1,,inactive
C[C@]12CCC(=O)C=C1[C@@H](O)C[C@@H]1[C@@H]2[C@@H](O)C[C@@]2(C)[C@H]1CC[C@]2(O)C(=O)CO,,inactive
NC(=O)c1ccc(OCC2NC(=O)C3CCCN3C2=O)cc1 (centres undefined),0.0234% (inactive),
COC1C2=C(COC2=O)C2(C)CCCC(C)(CO)C2C1OC(=O)c1ccccc1 (centres undefined),4.23% [at 27.7 µM] (inactive),
CC(=O)OCC(=O)[C@@]1(O)CC[C@H]2[C@@H]3C[C@H](C)C4=CC(=O)C=C[C@]4(C)[C@H]3[C@@H](O)C[C@@]21C,3.62% (inactive),
OC[C@H]1O[C@@H](Oc2ccc3c(c2)OC[C@H]2c4cc5c(cc4O[C@@H]32)OCO5)[C@H](O)[C@@H](O)[C@@H]1O,,inactive [at 27.7 µM]
C[C@@H]1CC[C@H]2C(C)(C)[C@H](O)[C@H](O)C[C@]2(C)[C@@]12Cc1c(O)cc3c(c1O2)CNC3=O,-9.27% [at 27.7 µM] (inactive),
